Consider 15 compounds from PubChem BioAssay.

Unmarked numbers belong to inactive results. Active and inactive are the calls of the source.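 The calls were made as follows, unless noted: active = mean inhibition over 43.08%, the solvent-only control mean plus 3 SD; inactive = the rest.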

Assay [1] concerns the target Nuclear receptor coactivator 3 (Homo sapiens) (UniProt Q9Y6Q9). Put plainly: NCOA3 GAL4-fusion reporter inhibition – cell-based, luminescence, quadruplicate, confirmation (AID 588792).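 Also: 0% = DMSO treated cells and 100% = gossypol at 36 µM.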 To be noted: HEK293 GAL4-SRC3 luciferase reporter, at 3.6 µM, stronger effect = higher value.
Assay [2] relates to transactivating tegument protein VP16 (Human herpesvirus 1), Gal4-VP16 luciferase reporter. The assay can be described thus: repression of VP16-driven luciferase reporter – cell-based, luminescence, high throughput, counter-screen for SRC3 inhibitor project (AID 588794; in the data active = inhibition above about 30%). To be noted: mammalian cells, at 3.6 µM, stronger effect = higher value. For orientation: Reporter assays use an easily measured gene product as a stand-in for the process of interest.

Assay [3] has as its target Nuclear receptor coactivator 1 (Homo sapiens) (UniProt Q15788). Put plainly: NCOA1 GAL4-fusion reporter inhibition – cell-based, luminescence, quadruplicate, confirmation (AID 588820;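 active = mean inhibition above 46.68%, the untreated control wells mean plus 3 SD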;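 also: 0% = DMSO wells and 100% = gossypol 36 µM treated wells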). To be noted: HEK293 GAL4-SRC1 luciferase reporter, at 3.6 µM, stronger effect = higher value.
The nature of assay [4]: repression of VP16-driven luciferase reporter – cell-based, luminescence, high throughput, counter-screen for SRC1 inhibitor project (AID 588824; in the data active = inhibition above about 25%). To be noted: cell-based VP16 transactivation luciferase luminescence; at 3.6 µM; stronger effect = higher value.
Assay [5] in a line: StAR promoter reporter inhibitors, counter-screen for LRH-1 inverse agonist project, cell-based, luminescence, high throughput (AID 651611; in the data active = inhibition above about 28%). Particulars: StAR promoter luciferase reporter counterscreen, at 3.6 µM, stronger effect = higher value. For orientation: The purpose of a counterscreen is to sort out artefacts and off-target activity.
In assay [6] the target is Nuclear receptor subfamily 5 group A member 2 (Homo sapiens) (UniProt O00482). Put plainly: NR5A2 activity suppression in reporter cells – cell-based, luminescence, confirmation (AID 651613; in the data active = inhibition above about 42%;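 also: HEK293T cells co-transfected with LRH-1 and StAR promoter luciferase reporter; 0% = vehicle wells and 100% = parental cells lacking receptor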). To be noted: cell-based LRH-1 luciferase reporter, inverse agonism; at 3.6 µM; stronger effect = higher value.
For assay [7], the target named is Steroidogenic factor 1 (Homo sapiens) (UniProt Q13285). Put plainly: inverse agonism at SF1 nuclear receptor – cell-based, luminescence, high throughput, counter-screen for LRH-1 inverse agonist project (AID 651614; in the data active = inhibition above about 44%;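 also: cells cotransfected with StAR promoter reporter and SF1 expression vector; 0% = vehicle on cells with receptor and 100% = vehicle on cells lacking receptor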). To be noted: cell-based SF1 luciferase reporter, at 3.6 µM, stronger effect = higher value.
The nature of assay [8]: compounds suppressing VP16-driven luciferase signal – cell-based, luminescence, high throughput, counter-screen for LRH-1 inverse agonist project (AID 651615; in the data active = inhibition above about 33%). To be noted: Gal4-VP16 luciferase reporter cells, at 3.6 µM, stronger effect = higher value.
Assay [9] relates to transactivating tegument protein VP16 (Human herpesvirus 1). Put plainly: compounds suppressing VP16-driven luciferase signal – cell-based, luminescence, single concentration, counter-screen for SRC2 inhibitor project (AID 652007; in the data active = inhibition above about 36%). Particulars: cell-based VP16 transactivation luciferase reporter, at 8.9 µM, stronger effect = higher value.
For assay [10], the target named is Nuclear receptor coactivator 2 (Homo sapiens) (UniProt Q15596). The assay can be described thus: inhibition of GAL4-SRC2 driven luciferase expression – cell-based, luminescence, HEK293, triplicate, confirmation (AID 652008;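 active = mean inhibition above 46.5%, the solvent-only control mean plus 3 SD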;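 also: 0% = DMSO-treated cells and 100% = Gossypol at 36 µM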). Particulars: HEK293 GAL4-SRC2 luciferase reporter, at 8.9 µM, stronger effect = higher value.

Nuclear receptor coactivator 1 (Homo sapiens), sequence (Q15788 whole entry, looked up, the tested form may be a part): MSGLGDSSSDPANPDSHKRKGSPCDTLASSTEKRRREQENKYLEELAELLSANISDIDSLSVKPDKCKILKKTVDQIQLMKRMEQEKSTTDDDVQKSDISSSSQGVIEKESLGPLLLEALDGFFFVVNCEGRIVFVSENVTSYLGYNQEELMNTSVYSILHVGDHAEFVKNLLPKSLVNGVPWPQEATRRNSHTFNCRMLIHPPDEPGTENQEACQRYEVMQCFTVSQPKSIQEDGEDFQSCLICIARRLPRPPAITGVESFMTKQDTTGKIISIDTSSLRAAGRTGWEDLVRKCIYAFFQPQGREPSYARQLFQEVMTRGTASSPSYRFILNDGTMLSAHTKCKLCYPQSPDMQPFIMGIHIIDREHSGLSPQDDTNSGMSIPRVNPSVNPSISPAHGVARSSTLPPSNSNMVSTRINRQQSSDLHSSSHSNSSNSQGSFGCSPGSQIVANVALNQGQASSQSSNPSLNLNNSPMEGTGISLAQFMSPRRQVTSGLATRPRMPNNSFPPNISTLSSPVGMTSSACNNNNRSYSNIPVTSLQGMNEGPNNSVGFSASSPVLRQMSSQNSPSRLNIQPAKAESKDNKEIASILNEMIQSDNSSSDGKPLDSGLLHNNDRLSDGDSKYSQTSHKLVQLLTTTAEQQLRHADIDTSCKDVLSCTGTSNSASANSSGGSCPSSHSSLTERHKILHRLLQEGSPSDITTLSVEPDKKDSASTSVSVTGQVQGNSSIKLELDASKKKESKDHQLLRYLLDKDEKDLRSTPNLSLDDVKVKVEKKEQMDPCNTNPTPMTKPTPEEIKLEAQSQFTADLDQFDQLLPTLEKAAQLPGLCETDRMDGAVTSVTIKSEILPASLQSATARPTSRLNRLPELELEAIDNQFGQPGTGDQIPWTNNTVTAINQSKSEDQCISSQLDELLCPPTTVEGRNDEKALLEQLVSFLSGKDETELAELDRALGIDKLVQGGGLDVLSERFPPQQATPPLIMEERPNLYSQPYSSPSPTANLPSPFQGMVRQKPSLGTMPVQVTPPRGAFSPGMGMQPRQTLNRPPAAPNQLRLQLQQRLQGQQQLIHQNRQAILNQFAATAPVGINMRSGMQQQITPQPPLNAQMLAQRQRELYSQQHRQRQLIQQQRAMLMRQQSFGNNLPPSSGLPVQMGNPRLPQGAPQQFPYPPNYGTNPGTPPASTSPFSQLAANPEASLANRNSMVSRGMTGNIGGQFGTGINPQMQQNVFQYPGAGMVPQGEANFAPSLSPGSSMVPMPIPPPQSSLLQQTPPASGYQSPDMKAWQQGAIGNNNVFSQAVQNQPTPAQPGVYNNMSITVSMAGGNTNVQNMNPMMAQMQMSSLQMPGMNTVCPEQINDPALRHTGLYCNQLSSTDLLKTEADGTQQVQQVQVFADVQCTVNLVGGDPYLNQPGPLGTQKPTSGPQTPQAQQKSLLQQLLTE
Nuclear receptor coactivator 3 (Homo sapiens), sequence (Q9Y6Q9 whole entry, looked up, the tested form may be a part): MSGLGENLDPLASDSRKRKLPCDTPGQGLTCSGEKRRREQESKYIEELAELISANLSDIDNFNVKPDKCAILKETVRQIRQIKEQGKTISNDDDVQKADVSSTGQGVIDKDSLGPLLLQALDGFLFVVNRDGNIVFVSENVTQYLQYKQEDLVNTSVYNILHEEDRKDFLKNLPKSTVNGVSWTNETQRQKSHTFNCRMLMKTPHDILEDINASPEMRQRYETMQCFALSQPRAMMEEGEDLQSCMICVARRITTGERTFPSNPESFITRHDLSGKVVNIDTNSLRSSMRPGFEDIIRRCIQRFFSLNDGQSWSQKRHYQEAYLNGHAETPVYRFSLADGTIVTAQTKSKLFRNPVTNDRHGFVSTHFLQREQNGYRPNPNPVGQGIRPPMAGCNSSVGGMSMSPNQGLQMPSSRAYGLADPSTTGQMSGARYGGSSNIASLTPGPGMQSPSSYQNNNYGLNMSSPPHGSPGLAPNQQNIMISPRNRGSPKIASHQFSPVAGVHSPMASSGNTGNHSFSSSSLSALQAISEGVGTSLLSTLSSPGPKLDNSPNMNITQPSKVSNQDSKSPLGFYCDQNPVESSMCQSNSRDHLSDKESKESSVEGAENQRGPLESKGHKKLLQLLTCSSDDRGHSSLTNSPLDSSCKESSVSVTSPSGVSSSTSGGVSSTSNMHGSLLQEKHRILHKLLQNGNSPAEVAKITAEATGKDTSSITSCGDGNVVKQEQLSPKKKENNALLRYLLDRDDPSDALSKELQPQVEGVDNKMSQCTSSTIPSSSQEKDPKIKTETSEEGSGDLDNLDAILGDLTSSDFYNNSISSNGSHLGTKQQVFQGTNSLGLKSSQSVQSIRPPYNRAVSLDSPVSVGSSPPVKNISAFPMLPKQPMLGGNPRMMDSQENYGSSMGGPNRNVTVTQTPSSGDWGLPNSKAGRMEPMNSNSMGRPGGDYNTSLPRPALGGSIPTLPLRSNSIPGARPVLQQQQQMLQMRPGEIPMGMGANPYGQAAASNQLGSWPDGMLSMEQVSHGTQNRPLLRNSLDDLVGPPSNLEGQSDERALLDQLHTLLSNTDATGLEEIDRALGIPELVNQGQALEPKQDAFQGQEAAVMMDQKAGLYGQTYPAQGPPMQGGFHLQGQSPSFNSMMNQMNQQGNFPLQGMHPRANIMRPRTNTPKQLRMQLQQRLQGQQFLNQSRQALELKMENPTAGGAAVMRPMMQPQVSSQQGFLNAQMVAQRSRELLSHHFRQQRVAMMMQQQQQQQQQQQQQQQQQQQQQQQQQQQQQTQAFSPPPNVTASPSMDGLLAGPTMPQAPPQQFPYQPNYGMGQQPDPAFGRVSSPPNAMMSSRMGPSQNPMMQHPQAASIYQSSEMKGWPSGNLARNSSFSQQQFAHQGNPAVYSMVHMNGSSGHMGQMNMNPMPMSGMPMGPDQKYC
Nuclear receptor subfamily 5 group A member 2 (Homo sapiens), sequence (O00482 whole entry, looked up): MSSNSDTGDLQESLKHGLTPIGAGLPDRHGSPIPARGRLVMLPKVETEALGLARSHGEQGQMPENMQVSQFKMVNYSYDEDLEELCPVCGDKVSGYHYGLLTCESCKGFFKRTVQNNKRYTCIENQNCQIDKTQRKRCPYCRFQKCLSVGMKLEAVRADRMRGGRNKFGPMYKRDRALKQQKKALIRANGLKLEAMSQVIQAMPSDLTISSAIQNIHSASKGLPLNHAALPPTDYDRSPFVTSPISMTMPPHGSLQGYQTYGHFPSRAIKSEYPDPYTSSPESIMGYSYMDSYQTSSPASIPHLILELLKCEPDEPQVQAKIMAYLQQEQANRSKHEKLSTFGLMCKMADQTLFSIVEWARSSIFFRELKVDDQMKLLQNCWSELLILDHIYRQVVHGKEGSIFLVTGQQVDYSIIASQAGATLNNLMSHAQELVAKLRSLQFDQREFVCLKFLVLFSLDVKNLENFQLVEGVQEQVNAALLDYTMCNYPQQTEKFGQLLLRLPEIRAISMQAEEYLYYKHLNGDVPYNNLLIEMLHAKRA
Steroidogenic factor 1 (Homo sapiens), sequence (Q13285 whole entry, looked up, the tested form may be a part): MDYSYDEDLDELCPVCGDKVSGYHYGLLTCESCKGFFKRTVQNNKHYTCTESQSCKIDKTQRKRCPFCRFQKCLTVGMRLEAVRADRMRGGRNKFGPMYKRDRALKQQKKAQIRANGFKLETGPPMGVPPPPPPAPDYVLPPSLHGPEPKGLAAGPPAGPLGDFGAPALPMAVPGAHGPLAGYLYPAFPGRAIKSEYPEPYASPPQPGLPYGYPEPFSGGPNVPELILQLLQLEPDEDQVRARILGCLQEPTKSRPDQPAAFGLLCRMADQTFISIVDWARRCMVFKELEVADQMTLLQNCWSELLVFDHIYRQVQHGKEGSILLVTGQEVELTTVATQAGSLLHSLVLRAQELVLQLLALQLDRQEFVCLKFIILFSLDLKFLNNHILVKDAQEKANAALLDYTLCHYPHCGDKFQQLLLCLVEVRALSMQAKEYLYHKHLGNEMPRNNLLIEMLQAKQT

On to `CC1CC(C)C(=O)C(C(CC2CC(=O)NC(=O)C2)OC(=O)CC(=O)c2ccccc2)C1` (stereo not given), for which the inhibition (in general, the relative decrease from the control value, in per cent) is 93.1% (active) in assay [1]; 88.9% (active) in assay [2]; 81.3% (active) in assay [3]; 87.8% (active) in assay [4]; 91.6% (active) in [5]; 108% (active) in assay [6]. Moreover, the inhibition in assay [7] was 96.9% (active); in assay [8] it was 91.7% (active); in assay [9], 37.2% (active); in assay [10], 52.5% (active).
Regarding `Cc1c(/C(O)=C2/C(=O)C(=O)N(CCN3CCOCC3)C2c2ccccn2)cnn1-c1ccccc1` (stereo not given), the inhibition in [1] was 62.5% (active); in assay [2], 41.7% (active); in assay [3] it was 54.5% (active); in assay [4], 26.1% (active); in assay [5] it was 68.9% (active); in assay [6], 24.3%. The inhibition in [7] is 75.2% (active); in assay [8], 12.3%; in assay [9] it was 68.5% (active); in assay [10] it was 83.4% (active).
For the compound `O=C(/C=C/Nc1ccccc1Br)c1ccccn1`, the inhibition in assay [1] was 48.5% (active); in assay [2] it was 32.8% (active); in [3] it was 10.4%; in assay [4], 33.1% (active); in assay [5], 58.2% (active); in assay [6], 42.5% (active). For the same compound, the inhibition in [7] was 62.7% (active); in [8], 36.1% (active); in assay [9], 64.9% (active); in [10] it was 82.7% (active).
For the compound `O=[N+]([O-])c1nn(-c2ccc3c(c2)OCCO3)n(O)c1=Nc1ccccc1`, the inhibition in [1] was 81% (active); in [2] it was -12.3%; in [3] it was 70.5% (active); in [4] it was 16.2%; in assay [5] it was 68.9% (active); in assay [6], 44.6% (active). Moreover, the inhibition in [7] is 66.5% (active); in assay [8] it was 33.9% (active); in [9] it was 35.2%; in [10], 91.4% (active).
On to `O=C(N/N=C/c1c(O)ccc2ccccc12)c1cccnc1`, for which the inhibition in assay [1] is 71.2% (active); in [2], 81.2% (active); in assay [3] it was 73.1% (active); in [4], 80% (active); in [5] it was 88.5% (active); in [6], 102% (active). The inhibition was 89.4% (active) in assay [7], 86.1% (active) in assay [8], 5.29% in assay [9] and 20.7% in [10].
As for `CC(=O)Nc1ccc(SCC(=O)c2cc(C)n(-c3ccccc3F)c2C)cc1`, the inhibition is 41% in assay [1]; 9.76% in assay [2]; -10.3% in assay [3]; -5.83% in [4]; -29.9% in assay [5]; -14.4% in [6]. Also, the inhibition is -11.8% in assay [7], -26% in [8], -6.67% in [9] and 38% in assay [10].
As for `Cc1c(/C(O)=C2/C(=O)C(=O)N(Cc3cccnc3)C2c2ccccn2)cnn1-c1ccccc1` (stereo not given), the inhibition in assay [1] is 38.2%; in assay [2], 3.13%; in assay [3] it was 20.1%; in [4], -13.8%; in [5], 42% (active); in assay [6], 23.4%. Also, the inhibition in [7] was 36.8%; in assay [8], 7.05%; in assay [9], 11.9%; in assay [10], 52.3% (active).
On to `COc1ccccc1C(=O)N(CCC1CCCN1C)c1nc2ccccc2s1` (stereo not given), for which the inhibition was 38.7% in assay [1]; 14.6% in assay [2]; -24.3% in [3]; -21.5% in assay [4]; -41.5% in assay [5]; -79.1% in [6]. Also, the inhibition in assay [7] is -54.7%; in assay [8], -44.3%; in assay [9] it was 11.8%; in assay [10], 53.8% (active).
For `Cc1cccc(-n2ncc3c(N(C)C4CCCCC4)ncnc32)c1`, the inhibition in assay [1] was 72.9% (active); in [2] it was 64.4% (active); in assay [3] it was 28.5%; in [4], 46.4% (active); in assay [5] it was 60.6% (active); in assay [6], 11.5%. Also, the inhibition in assay [7] is 52.7% (active); in [8], 29%; in [9], 52.5% (active); in assay [10], 83% (active).
Take `CCn1c(C)cc(C(=O)CN2C(=O)c3ccccc3S2(=O)=O)c1C`: the inhibition in assay [1] is 30.1%; in [2] it was 31.5% (active); in assay [3] it was -18.2%; in assay [4] it was 25%; in assay [5] it was 33.4% (active); in [6], -16.2%. For the same compound, the inhibition in assay [7] was 28.1%; in [8], 11%; in assay [9] it was 46.9% (active); in assay [10], 59.8% (active).
With `Cc1cc(C(=O)Nc2ccc(Cl)cc2)c(C)n1-c1ccccc1`, the inhibition in [1] was 74.9% (active); in [2] it was 69.7% (active); in assay [3], 60.1% (active); in assay [4], 50.3% (active); in assay [5], 70% (active); in [6], 38%. Also, the inhibition in assay [7] is 71.7% (active); in assay [8], 55.4% (active); in assay [9] it was 82.5% (active); in assay [10], 85.7% (active).
On to `Cc1cc(C(=O)CSc2nc3ccccc3[nH]2)c(C)n1CC1CCCO1` (stereo not given), for which the inhibition in assay [1] was 5.02%; in assay [2], 30.5% (active); in [3], -86.8%; in assay [4], -6.65%; in assay [5], -34.6%; in assay [6], -80.8%. Further, the inhibition is -1.87% in assay [7], 32.9% (active) in assay [8], 31.5% in assay [9] and 50.9% (active) in [10].
Regarding `CCC1(O)C(=O)OCc2c1cc1n(c2=O)Cc2cc3cc(O)ccc3nc2-1` (stereo not given), the inhibition in [1] was 94.8% (active); in assay [2] it was 79.2% (active); in assay [3], 68.8% (active); in assay [4], 77.4% (active); in assay [5] it was 84.6% (active); in [6], 104% (active). In addition, the inhibition is 91.4% (active) in assay [7], 83.8% (active) in assay [8], 24.9% in assay [9] and 39.5% in [10].
With `COc1ccc(-c2nsc3c(N4CCCCC4C)ncnc23)cc1` (stereo not given), the inhibition is 84.2% (active) in assay [1]; 80.4% (active) in assay [2]; 70.2% (active) in assay [3]; 68.4% (active) in [4]; 80.2% (active) in assay [5]; 59.2% (active) in assay [6]. For the same compound, the inhibition is 80.9% (active) in assay [7], 67% (active) in [8], 83.1% (active) in [9] and 93.3% (active) in [10].
In the case of `COc1ccc2c(c1)-c1c(ssc1=S)C(C)(C)N2`, the inhibition in assay [1] was 73.3% (active); in assay [2] it was 54.6% (active); in assay [3] it was 64% (active); in assay [4], 50.3% (active); in [5] it was 28.7% (active); in assay [6], 46.7% (active). For the same compound, the inhibition in [7] was 41.5%; in [8], 67.9% (active); in assay [9] it was 6.45%; in assay [10], 49.7% (active).
